The supplement of paper PMC11417369
Over roughly 25,000 sequences, “ln(normalized median fluorescence intensity)” has its median near 9.7; the highest 2% begin near 11. The list comes from a sample in which the highest values are over-represented; it also holds similar and randomly drawn sequences.

system: PfAP2-HC AP2 domain (GST-tagged); assay: gcPBM binding intensity (ln(normalized median fluorescence intensity)); higher = stronger DNA binding
Method in brief: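 Binding intensity is the highest Masliner-normalised natural-log median intensity over replicate spots in either probe orientation. To obtain it, GST-tagged P. falciparum DNA-binding domains made in E. coli were incubated for 1 h on an Agilent 4 × 180k array of primer-extended double-stranded 36-bp intergenic genomic probes plus negative controls. Detection used Alexa488 anti-GST antibody with scanning at 488 nm.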

Row | Sequence | gcPBM binding intensity (ln)
1 | AACAATCAAATAGACACACACACACCCAAACATAAA [CACACA_site2757] | 10.6
2 | TAAAATTATGTAATAACACACATATACAATACATAT [CACACA_site1236] | 9.94
3 | AAAATATATATTAACACACACACAAAAAAAAAAAAA [CACACA_site1325] | 11.2
4 | AATACAATTTTTAACACACACACAATAATACAGATA [CACACA_site4823] | 11.2
5 | AAAAAAAAAAAAAACACACACATATAAATATAAATA [CACACA_site6972] | 10.4
6 | TAAATTAAAAAAAATACACACACACCGACACATATA [CACACA_site9084] | 10.6
7 | AAATTATATACCACAGTGCAAAAGGCAGGTATACGT | 9.91
8 | TATGAAAAAATATATACACACATAATAAAGGTATAT [CACACA_site3737] | 9.9
9 | ATAGTATACAGACACACACACACACGGATATAAATA [CACACA_site6914] | 10.6
10 | AGAAAGAAAGAATACACACACACATATATAAATATC [CACACA_site7716] | 10.4
11 | TATACAAGTATATAGGTGCATATATAAGTATATATT [GTGCAC_site9994] | 9.69
12 | TTATACACAAAAAAAAAAATATATATATATATATAT [XGTACX_negctrl_site5] | 9.49
13 | CTAAAATACAGACACACACACACATATATATATATA [CACACA_site4150] | 11
14 | TTATAAATGAATAAATGTACAAAATATATATATATA [XGTACX_site8829] | 9.66
15 | AATAAATAAAAATGCACACAGTTAACATGTTGAATT [CACACA_site4795] | 10.2
16 | ATAATATATATATAAACACACAAAAAAAATTATATA [CACACA_site1534] | 9.86
17 | TAAATTAAAAAACACACACACAAAAAAAAAAAAAAA [CACACA_site2263] | 11.2
18 | TTTTATCACATTATTGCACACACATAAAGAAAAAAA [CACACA_site8922] | 9.98
19 | ATGCACTCATTGTGCACACGCATATTACGAAAAGAA [CACACA_site2638] | 9.86

Row | Sequence | gcPBM binding intensity (ln)
20 | TTTTATGCATGTGAAGTGCAAAATAAAAAATAAAAT [GTGCAC_site9612] | 9.56
21 | TGTATATTTGTTGTTACACACATATATTTTTTTTTT [CACACA_site128] | 9.86
22 | TATATTTCAGGGGGGAGTACAAATTTTTTTATATAA [XGTACX_site1600] | 10
23 | AAAAAAAAAAAAAACACACACACACGCATAAATATA [CACACA_site6217] | 11.5
24 | TATATATATATATATGCATGTACATATATTTGTTAT [TGCATGCA_site379] | 10.4
25 | ACAAATAAATAAAAAACACACACAAATAAATAAATA [CACACA_site8708] | 10.6
26 | TGAATATTTCTATATACACACATATATATATATATA [CACACA_site3451] | 9.74
27 | ATATAAATATAGTGTGCACACACATAATATATATAT [CACACA_site8713] | 10.4
28 | AATAAAAAAAAATGCACACATATATATATATATATA [CACACA_site2421] | 9.71
29 | CAAGCACCCAGACACACACACACACCCACACCCACA [CACACA_site369] | 11.2
30 | CATAAATTAAAACACACACACACAAAAAAAAAAAAA [CACACA_site2262] | 11.6
31 | AAAAAAAACAGACACACACACATTCAATATAAAACA [CACACA_site41] | 11.3
32 | TCTTACAAAAAACAAACAGAGAAAAATATAAGGAAA [XGTACX_negctrl_site520] | 9.61
33 | ACATCAAGCGGACACACACACACACCGACAGACACA [CACACA_site4361] | 10.9
34 | CATACATAGATATATACACACATACCTATAAATACA [CACACA_site6513] | 10.2
35 | AATAAAAAAATAAAATGTACATACAAATAAATAAAT [XGTACX_site5153] | 9.9
36 | TAAATATATAAATACACACACACCAAAGCAATAGAT [CACACA_site5605] | 10.5
37 | AAAAAAAAAAAAAGCACACACACATATGCGTATATA [CACACA_site953] | 10.3
38 | TTGTTTTTTTTTTCTATAAGCATAAAAATGATATAA [XGTACX_negctrl_site356] | 9.27

Row | Sequence | gcPBM binding intensity (ln)
39 | AAAATCACAAGACACACACACACAAAAAAAAAAAAA [CACACA_site6791] | 11.5
40 | TATATTATTTATTAGACACACATTATTAATATATTT [CACACA_site1078] | 9.79
41 | ATAGTATACAGACACACACACACACCCATATATATA [CACACA_site1736] | 11.7
42 | ATACATTCAATGAAATGTACGTTTATTTACAGAAGA [XGTACX_site2999] | 9.6
43 | AATAAGTAACAAAATACACACATATATATAATTATA [CACACA_site1837] | 10.1
44 | TAATTTTTGAAACACACACACATATATATATATATA [CACACA_site94] | 10.5
45 | AATAAATATAGGTACACACACAAATATGTACATATC [CACACA_site6976] | 10.2
46 | CAATATAAAAGACACACACACAAACATATATTTATA [CACACA_site7697] | 11.3
47 | TATCCATATTTGTTCACACACACACCCATTTATATA [CACACA_site3571] | 11
48 | AAATATTTATACCACACACACATACCTCTATTTGTA [CACACA_site6957] | 10.7
49 | TATTTCGTAATTTAATAATATACAAGAAATATATAT [XGTACX_negctrl_site143] | 9.4
50 | ATATATTTTTAGCACAGTACAATATAATTAAATATA [XGTACX_site6779] | 9.62
51 | AATAACCACAGACACACACACATATAAATATAAATA [CACACA_site7631] | 10.9
52 | TATAAATAAATATACACACACACATATAAATATGTA [CACACA_site6504] | 10.4
53 | ACAAAAAAAAAAAAAATACACACACATAAAAAAAAA [TGCATGCA_negctrl_site333] | 10.2
54 | ATGATGTGCTTTAAAAGTACTTAAGTTATATTCTTT [XGTACX_site7127] | 9.7
55 | TATATACACCCACATACACACAAATAAAAAAACACC [CACACA_site3414] | 10.5
56 | TACACAAAAATAAACACACACACATATATATATATA [CACACA_site1000] | 10.2
57 | AAAAAAAAAAGAAACACACACATATATATATAGAAT [CACACA_site1777] | 10.3
